A short description of experiment [1]: compounds binding Alexa647 anti-His antibody – biochemical, small-molecule microarray, 635 nm fluorescence, artefact control for SMM control protein annotation, primary screen (AID 1128).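 Further: score merges feature fluorescence with signal-to-noise for each printed compound spot.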 The settings on record: higher = more signal.
Experiment [2] has as its system Human papillomavirus type 1a E7 protein (residues 1-88). Nature of the experiment: HPV1a E7 small-molecule binders, primary screen, biochemical, small-molecule microarray, residues 1-88, 635 nm (AID 1129). Conditions: small-molecule microarray binding, fluorescence 635 nm; higher = more signal.
In experiment [3] the target is Focal adhesion kinase 1 (Homo sapiens) (UniProt Q05397). Description: PTK2 protein binding on printed compound slides – biochemical, small-molecule microarray, 635/667 nm fluorescence, BSA, DTT, primary screen (AID 1130).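 Further: composite of spot emission at 667 nm and signal to noise over triplicate slides.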 The settings on record: 635 nm fluorescence, higher = more signal.
Focal adhesion kinase 1 (Homo sapiens), sequence (Q05397 whole entry, looked up): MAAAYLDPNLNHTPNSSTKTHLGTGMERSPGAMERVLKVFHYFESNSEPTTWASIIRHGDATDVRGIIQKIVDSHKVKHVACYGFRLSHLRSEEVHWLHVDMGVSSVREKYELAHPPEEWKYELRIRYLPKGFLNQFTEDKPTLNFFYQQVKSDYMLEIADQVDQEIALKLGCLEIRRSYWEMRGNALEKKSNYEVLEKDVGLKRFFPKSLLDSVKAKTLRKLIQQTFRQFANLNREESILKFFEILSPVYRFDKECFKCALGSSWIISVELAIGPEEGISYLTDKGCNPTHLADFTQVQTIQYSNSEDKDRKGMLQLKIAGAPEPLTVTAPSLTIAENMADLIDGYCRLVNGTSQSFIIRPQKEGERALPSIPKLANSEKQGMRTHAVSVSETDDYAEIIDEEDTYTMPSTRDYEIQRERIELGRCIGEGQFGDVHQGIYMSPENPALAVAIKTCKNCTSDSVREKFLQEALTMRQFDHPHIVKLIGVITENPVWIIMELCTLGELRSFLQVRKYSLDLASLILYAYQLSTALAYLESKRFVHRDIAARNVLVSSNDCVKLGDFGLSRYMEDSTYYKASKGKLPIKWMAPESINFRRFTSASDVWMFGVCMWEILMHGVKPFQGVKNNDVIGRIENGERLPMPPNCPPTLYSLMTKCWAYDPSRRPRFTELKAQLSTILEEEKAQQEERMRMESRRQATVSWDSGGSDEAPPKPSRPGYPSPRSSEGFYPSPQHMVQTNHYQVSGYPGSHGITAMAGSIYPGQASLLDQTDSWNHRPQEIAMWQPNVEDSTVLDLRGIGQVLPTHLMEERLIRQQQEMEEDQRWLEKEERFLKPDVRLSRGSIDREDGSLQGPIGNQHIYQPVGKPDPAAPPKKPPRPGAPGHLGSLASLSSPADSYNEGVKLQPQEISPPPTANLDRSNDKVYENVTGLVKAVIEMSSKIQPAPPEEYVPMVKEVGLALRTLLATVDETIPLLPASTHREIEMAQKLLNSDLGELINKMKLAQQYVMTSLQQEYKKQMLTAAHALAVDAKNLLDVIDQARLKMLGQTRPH
Experiment [4] relates to Fibrinogen (Alexa647-labelled). Description: Alexa647-fibrinogen binding to printed small molecules – biochemical, small-molecule microarray, 635/667 nm fluorescence, artefact control for SMM control-protein annotation, profiling panel (AID 1131).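 Further: z-score merges 667 nm fluorescence with per-spot signal-to-noise over triplicate slides.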 Conditions: fibrinogen-A647 binding fluorescence, higher = more signal.
For experiment [5], the target named is Follistatin (Homo sapiens) (UniProt P19883). Description: FST protein binding to printed compounds – biochemical, small-molecule microarray, 635/667 nm fluorescence, primary screen (AID 1132). Conditions: 635 nm fluorescence, higher = more signal.
Follistatin (Homo sapiens), sequence (P19883 whole entry, looked up): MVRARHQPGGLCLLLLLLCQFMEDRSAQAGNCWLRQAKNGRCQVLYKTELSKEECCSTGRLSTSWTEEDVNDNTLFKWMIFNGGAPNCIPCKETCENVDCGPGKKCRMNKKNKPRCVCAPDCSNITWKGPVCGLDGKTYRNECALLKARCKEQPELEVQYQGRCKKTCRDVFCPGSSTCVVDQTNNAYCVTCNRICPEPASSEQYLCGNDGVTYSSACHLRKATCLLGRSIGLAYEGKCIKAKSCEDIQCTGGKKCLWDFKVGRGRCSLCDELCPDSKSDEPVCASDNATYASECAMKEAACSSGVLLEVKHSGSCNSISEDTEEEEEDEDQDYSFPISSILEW
Experiment [6] deals with Fibroblast growth factor 2 (Homo sapiens) (UniProt P09038). Nature of the experiment: basic fibroblast growth factor binding to printed compounds – biochemical, small-molecule microarray, 635/667 nm fluorescence, primary screen (AID 1133). The settings on record: FGF2, fluorescence 635/667, higher = more signal.
Fibroblast growth factor 2 (Homo sapiens), sequence (P09038 whole entry, looked up): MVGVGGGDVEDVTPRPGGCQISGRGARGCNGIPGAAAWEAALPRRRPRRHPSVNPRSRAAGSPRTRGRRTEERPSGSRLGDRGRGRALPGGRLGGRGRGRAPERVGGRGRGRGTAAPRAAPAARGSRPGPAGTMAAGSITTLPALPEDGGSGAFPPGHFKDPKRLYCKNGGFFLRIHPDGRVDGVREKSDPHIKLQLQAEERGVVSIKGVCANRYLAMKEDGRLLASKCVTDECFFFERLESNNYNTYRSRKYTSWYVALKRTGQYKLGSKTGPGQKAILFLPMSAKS
Experiment [7] is described as follows: JC-1 mitochondrial potential readout, lung cancer cells – cell-based, A549, JC-1 fluorescence, basal, 24 h, 100 nL, profiling panel (AID 1138).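 Further: A549 lung adenocarcinoma cells under basal conditions with no added stimulus; test concentration not given here.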 Conditions: higher = more signal.
A further experiment has as its system Lefty1. Nature of the experiment: Lefty1 protein binding to printed compounds – biochemical, small-molecule microarray, 635/667 nm fluorescence, primary screen (AID 1139). The settings on record: fluorescence 635/667, higher = more signal.
Experiment [8] has as its system wheat germ agglutinin (Triticum aestivum), Alexa647-labelled. Description: Alexa647-WGA lectin binding to printed small molecules – biochemical, small-molecule microarray, 635/667 nm fluorescence, artefact control for SMM control-protein annotation, profiling panel (AID 1140).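 Further: score merges 667 nm feature emission with signal to noise over triplicate slides.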 Conditions: WGA-A647 binding, 635 nm fluorescence, higher = more signal.
Experiment [9] deals with Luciferin 4-monooxygenase (Photinus pyralis) (UniProt P08659). Nature of the experiment: inhibition of purified Photinus pyralis luciferase – biochemical, luminescence, purified enzyme, 2006 set, primary screen (AID 1141).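 Further: cell-free assay with purified firefly luciferase at 100 ng per well in PBS; test concentration not given here.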 The settings on record: purified firefly luciferase, SteadyGlo luminescence, 30 min; higher = more signal, called active from +8 up or from −8 down.
Luciferin 4-monooxygenase (Photinus pyralis), sequence (P08659 whole entry, looked up): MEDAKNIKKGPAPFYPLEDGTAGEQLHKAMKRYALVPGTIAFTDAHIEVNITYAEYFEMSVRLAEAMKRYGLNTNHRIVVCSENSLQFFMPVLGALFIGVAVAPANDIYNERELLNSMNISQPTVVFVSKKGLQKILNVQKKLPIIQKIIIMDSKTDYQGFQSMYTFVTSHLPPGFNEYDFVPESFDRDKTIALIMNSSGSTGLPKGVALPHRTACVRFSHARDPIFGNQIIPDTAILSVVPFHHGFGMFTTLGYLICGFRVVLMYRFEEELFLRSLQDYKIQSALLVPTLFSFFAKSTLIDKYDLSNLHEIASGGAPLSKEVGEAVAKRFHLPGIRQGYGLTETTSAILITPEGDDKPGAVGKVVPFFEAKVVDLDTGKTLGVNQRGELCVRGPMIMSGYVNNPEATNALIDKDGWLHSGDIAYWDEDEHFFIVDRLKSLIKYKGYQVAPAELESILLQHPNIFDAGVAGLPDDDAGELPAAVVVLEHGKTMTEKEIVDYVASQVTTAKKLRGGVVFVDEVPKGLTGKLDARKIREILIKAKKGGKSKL

Activity calls are given as the source filed them.

Take `C[C@H]1CC[C@H]2C(=O)OC(CO)CN2[C@@H]1c1ccc(Br)cc1` (stereo not given in full): the composite z-score was 0.58 in experiment [1]; -0.805 in experiment [2]; -0.442 in experiment [3]; 0.276 in [4]; 0.124 in [5]; -0.153 in [6]. Besides, the composite z-score in the experiment on Lefty1 is -0.0811; in [8], 0.162. Also, the z-score in experiment [7] is -0.486; in experiment [9] it was -0.0741 (inactive).
Take `CO[C@H]1COC(=O)[C@H](C)NC(=O)[C@@H](C)COC(=O)[C@H]2CCCN2C(=O)CC=C[C@H]1C`: the composite z-score in experiment [1] was -0.395; in [2] it was 0.185; in experiment [3], 0.0089; in experiment [4], -0.157; in [5] it was 0.593; in experiment [6] it was 0.806. The figures for the composite z-score (in the experiment with Lefty1; in experiment [8]) were 0.632 and -0.375, respectively. For the same compound, the results for the z-score in experiment [7] and in [9] were -0.392 and 0.574 (inactive), respectively.
`COc1ccc(O[C@H]2C=C[C@@H](c3ccccc3)O[C@@H]2CON=C2[C@H]3CCn4c(=O)n(-c5ccccc5)c(=O)n4[C@H]3[C@H](O)[C@@H]3O[C@H]23)cc1`: the composite z-score in experiment [1] was -0.444; in [2] it was 1.05; in [3] it was 0.0673; in [4], 0.335; in experiment [5], 0.356; in [6], 0.199. Moreover, the composite z-score with Lefty1 is 0.451; in [8], 0.883. The z-score in experiment [7] is -0.336; in experiment [9], 0.618 (inactive).
Turning to `CCOC(=O)[C@H](Cc1ccccc1)NC(=O)CCC1CC(OC(=O)NCCc2ccc(F)cc2)CC2(CCCC(COC(=O)NCCCN3CCCC3=O)O2)O1` (stereo not given in full), the composite z-score in [1] was 0.688; in experiment [2] it was 0.902; in experiment [3] it was 0.494; in experiment [4], 0.552; in experiment [5], 0.578; in [6], 0.37. The composite z-score was 0.461 with Lefty1 and 0.374 in experiment [8]. For the same compound, the z-score in experiment [7] was 0.837; in [9], -0.241 (inactive).
Turning to `CCOC(=O)[C@H](Cc1ccccc1)NC(=O)CCC1CC(OC(=O)NCCc2ccc(F)cc2)CC2(CCCC(COC(=O)NCCc3ccccc3OC)O2)O1` (stereo not given in full), the composite z-score in experiment [1] turned out to be 0.949; in [2], 1.15; in experiment [3], 0.165; in [4], 0.916; in experiment [5], 0.818; in experiment [6] it was 0.888. The composite z-score was determined as 1.11 in the experiment with Lefty1 and 0.441 in experiment [8]. Further, the z-score was -0.366 in experiment [7] and 0.451 (inactive) in experiment [9].
As for `O=c1n(Cc2cc3c(cc2Cl)OCO3)c(=O)n2n1CC[C@@H]1C(=NOCc3ccccc3)[C@H]3O[C@H]3[C@@H](O)[C@@H]12`, the composite z-score is 0.559 in experiment [1]; 0.459 in experiment [2]; -0.0758 in experiment [3]; 0.623 in experiment [4]; 0.444 in experiment [5]; 0.784 in [6]. Moreover, the composite z-score in the experiment with Lefty1 amounted to 0.716; in experiment [8], 0.125. The z-score is 0.679 in [7] and -1.8 (inactive) in [9].
Turning to `COC(=O)[C@H](C)NC(=O)CCC1CC(OC(=O)NCc2ccc3c(c2)OCO3)CC2(CCCC(COC(=O)NCC(c3ccccc3)c3ccccc3)O2)O1` (stereo not given in full), the composite z-score in experiment [1] stood at 1.31; in experiment [2], 1.22; in experiment [3], 0.136; in [4] it was 0.925; in [5], 0.986; in experiment [6], 0.903. Further, the composite z-score in the experiment on Lefty1 amounted to 1.25; in experiment [8], 0.31. Moreover, the figures for the z-score in [7] and in [9] were -1.35 and 0.834 (inactive), respectively.
For the compound `COc1ccc(O[C@H]2C=C[C@@H](c3ccccc3)O[C@@H]2COC(=O)CCC(C)=NOC(C)CN2CCCc3nc(C)c(C)cc32)cc1` (stereo not given in full), the composite z-score in experiment [1] was 0.264; in experiment [2], 1.11; in experiment [3] it was 0.0304; in experiment [4], 0.381; in [5], 0.653; in [6], 0.584. Also, the composite z-score is 0.901 in the experiment on Lefty1 and -0.028 in [8]. Moreover, the z-score in [7] is 1.89; in [9], 0.503 (inactive).
With `COc1cccc([C@H]2Oc3ccc(OC)cc3C(=NOC(C)CN3CCCCc4nc(C)c(C)cc43)[C@@H]2O)c1` (stereo not given in full), the composite z-score in experiment [1] was 1.95; in [2], 0.195; in experiment [3] it was -0.251; in experiment [4], 0.755; in experiment [5], 0.241; in experiment [6], 0.414. In addition, the composite z-score in the experiment on Lefty1 amounted to 0.341; in experiment [8], 0.698. In addition, the results for the z-score in experiment [7] and in experiment [9] were -0.349 and -0.404 (inactive), respectively.
For `Cc1cc2c(nc1C)CCCN2CC(O)CN1CCCc2nc(C)c(C)cc21`, the composite z-score is 1.92 in experiment [1]; -0.0317 in [2]; 0.281 in [3]; -0.575 in experiment [4]; 0.817 in [5]; 1.06 in experiment [6]. Besides, the composite z-score in the experiment with Lefty1 is 0.454; in experiment [8], 0.562. Further, the values for the z-score in experiment [7] and in experiment [9] were -0.685 and 0.723 (inactive), respectively.
Turning to `COC(=O)[C@H]1O[C@@H](c2c(OC)c(OC)c(C)c(OC)c2OC)[C@H](C)[C@@H](O)[C@H]1C`, the composite z-score in [1] is 0.377; in experiment [2] it was 0.998; in experiment [3], 0.169; in [4] it was 0.902; in experiment [5] it was 0.694; in [6], 0.577. Also, the composite z-score with Lefty1 came to 1.08; in experiment [8], 0.526. Also, the z-score in [7] was 0.274; in experiment [9], -0.246 (inactive).
As for `COC(=O)[C@H](C)NC(=O)CCC1CC(OC(=O)NCCc2ccc(F)cc2)CC2(CCCC(COC(=O)NCc3cccc(C(F)(F)F)c3)O2)O1` (stereo not given in full), the composite z-score in experiment [1] was determined as 0.158; in experiment [2], 0.637; in experiment [3] it was 0.145; in experiment [4] it was 0.563; in experiment [5], 1.19; in [6] it was 0.617. The composite z-score with Lefty1 was 1.43; in experiment [8], 0.0337. Moreover, the figures for the z-score in experiment [7] and in [9] were -0.0843 and 0.0641 (inactive), respectively.
Turning to `CO[C@H]1COC(=O)CC=C[C@@H](C)[C@H](NS(=O)(=O)c2ccc(C)cc2)COC(=O)CCC[C@@H]1C`, the composite z-score is 0.167 in experiment [1]; -0.21 in experiment [2]; 0.193 in experiment [3]; 0.19 in experiment [4]; 0.785 in experiment [5]; 0.579 in experiment [6]. Further, the composite z-score is 0.962 in the experiment on Lefty1 and -0.0807 in [8]. For the same compound, the z-score in [7] is -1.07; in experiment [9] it was 1.03 (inactive).
